Several values for one entry are separate records, joined by “and”; a condition that tells them apart may be missing. Identical values can stand only once. Results filed as inconclusive are left out. Activity calls are given as the source filed them. Unless noted, calls follow the shape of the dose curve; as a rule, active = well fitted curve in the direction sought with a large enough effect in the repeat runs; inconclusive = weak or mixed curves; inactive = no such curve, though single readings can be large; an effect the other way counts as inactive or inconclusive.
How the values were obtained:
[1] = qHTS assay to test for compound auto fluorescence at 590 nm (red) in HepG2 cells (AID 720674); conditions: HepG2 autofluorescence, red 540/590 nm, 1 h; series mostly up to 46 µM
Summary of the method: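 1 hr compound incubation on HepG2 cells, 37 C, 5% CO2; plate read ex 540 nm / em 590 nm; intensities reported as Rose Bengal sodium equivalents.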

[2] = qHTS assay to test for compound auto fluorescence at 535 nm (green) in HepG2 cells (AID 720675); conditions: green autofluorescence 485/535 nm, 1 h; series mostly up to 46 µM
[3] = qHTS assay to test for compound auto fluorescence at 460 nm (blue) in HEK293 cells (AID 720678); conditions: blue autofluorescence 405/460 nm; series mostly up to 46 µM
Summary of the method: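 HEK293 cells (2,000 per well, medium with 10% dialyzed FBS) attached for 4-5 hr at 37C, then received compound and stood overnight at 37C, 5% CO2. Blue fluorescence was read at Ex/Em 405/460 nm and expressed relative to triamterene.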

[4] = qHTS assay to test for compound auto fluorescence at 590 nm (red) in HEK293 cells (AID 720679); conditions: red autofluorescence 540/590 nm; series mostly up to 46 µM
Summary of the method: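 HEK293 cells (2,000/well, medium with 10% dialyzed FBS) attached for 4-5 hr at 37C, received 23 nL compound and were incubated overnight at 37C, 5% CO2. Red fluorescence was then read at 540/590nm Ex/Em, referenced to Rose Bengal sodium.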

[5] = qHTS assay to test for compound auto fluorescence at 535 nm (green) in HEK293 cells (AID 720680); conditions: green autofluorescence 485/535 nm; series mostly up to 46 µM
[6] = qHTS assay to test for compound auto fluorescence at 460 nm (blue) in HEK293 cell free culture (AID 720681); conditions: cell-free medium, autofluorescence 405/460 nm (blue); series mostly up to 46 µM
Summary of the method: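 Blue fluorescence (Ex 405/Em 460 nm, triamterene-equivalent) was read immediately after pin transfer of compound or DMSO into medium (DMEM, 10% FBS) without cells.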

[7] = qHTS assay to test for compound auto fluorescence at 535 nm (green) in HEK293 cell free culture (AID 720682); conditions: cell-free medium, green autofluorescence 485/535 nm; series mostly up to 46 µM
Summary of the method: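 DMEM + 10% FBS, cell-free; cpd or DMSO pinned in; Ex485/Em535 read; output as fluorescein-equivalent signal.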

[8] = qHTS assay to test for compound auto fluorescence at 590 nm (red) in HEK293 cell free culture (AID 720683); conditions: cell-free medium autofluorescence, Ex540/Em590 red; series mostly up to 46 µM
Summary of the method: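 Red-channel autofluorescence of compounds in culture medium (DMEM, 10% FBS), no cells, measured at 540/590 nm. Rose Bengal sodium is the reference fluorophore for equivalence.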

[9] = qHTS assay to test for compound auto fluorescence at 590 nm (red) in HepG2 cell free culture (AID 720684); conditions: cell-free medium autofluorescence, red 540/590 nm; series mostly up to 46 µM
Summary of the method: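 No cells present: MEM + 10% FBS only. Compound pinned in, red label read (540/590 nm). Activity = fluorescence equivalent to Rose Bengal sodium.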

[10] = qHTS assay to test for compound auto fluorescence at 460 nm (blue) in HepG2 cell free culture (AID 720685); conditions: Cell-free culture medium, blue autofluorescence 405/460 nm; series mostly up to 46 µM
Summary of the method: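 Cell-free plates of MEM plus 10% FBS received 23 nL compound or DMSO vehicle; blue-channel (405/460 nm) intensity scored against triamterene as reference fluorophore.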

[11] = qHTS assay to test for compound auto fluorescence at 535 nm (green) in HepG2 cell free culture (AID 720686); conditions: Cell-free medium, green autofluorescence 485/535 nm; series mostly up to 46 µM
[12] = qHTS assay to test for compound auto fluorescence at 460 nm (blue) in HepG2 cells (AID 720687); conditions: autofluorescence 405/460 nm, 1 h; series mostly up to 46 µM
Summary of the method: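 Blue-channel autofluorescence (Ex/Em 405/460 nm, triamterene-equivalent) was measured after 1 hr compound exposure at 37 C, 5% CO2. Cells were HepG2, plated overnight at 37 C in MEM plus 10% FBS.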

[13] = qHTS assay for identifying genotoxic compounds that show differential cytotoxicity against isogenic chicken DT40 cell lines with known DNA damage response pathways - Rev3 mutant cell line (AID 743014); conditions: chicken DT40 Rev3-/- viability, CellTiter-Glo, 40 h; series mostly up to 68.4 µM; also: nearly all actives have a fitted effect of over 55% in size; also: potency is read from the fitted curve at half-maximal effect
[14] = target: Thyrotropin receptor (Homo sapiens) (UniProt P16473); assay: qHTS assay to identify small molecule agonists of the thyroid stimulating hormone receptor (TSHR) signaling pathway (AID 1224843; calls by dose curve; also: nearly all actives have a fitted effect of over 45% in size; also: potency is read from the fitted curve at half-maximal effect); conditions: TSHR-HEK293 cells, cAMP HTRF, agonist mode, 30 min; series mostly up to 92.4 µM
Chain of Thyrotropin receptor (Homo sapiens) (P16473 whole entry, looked up): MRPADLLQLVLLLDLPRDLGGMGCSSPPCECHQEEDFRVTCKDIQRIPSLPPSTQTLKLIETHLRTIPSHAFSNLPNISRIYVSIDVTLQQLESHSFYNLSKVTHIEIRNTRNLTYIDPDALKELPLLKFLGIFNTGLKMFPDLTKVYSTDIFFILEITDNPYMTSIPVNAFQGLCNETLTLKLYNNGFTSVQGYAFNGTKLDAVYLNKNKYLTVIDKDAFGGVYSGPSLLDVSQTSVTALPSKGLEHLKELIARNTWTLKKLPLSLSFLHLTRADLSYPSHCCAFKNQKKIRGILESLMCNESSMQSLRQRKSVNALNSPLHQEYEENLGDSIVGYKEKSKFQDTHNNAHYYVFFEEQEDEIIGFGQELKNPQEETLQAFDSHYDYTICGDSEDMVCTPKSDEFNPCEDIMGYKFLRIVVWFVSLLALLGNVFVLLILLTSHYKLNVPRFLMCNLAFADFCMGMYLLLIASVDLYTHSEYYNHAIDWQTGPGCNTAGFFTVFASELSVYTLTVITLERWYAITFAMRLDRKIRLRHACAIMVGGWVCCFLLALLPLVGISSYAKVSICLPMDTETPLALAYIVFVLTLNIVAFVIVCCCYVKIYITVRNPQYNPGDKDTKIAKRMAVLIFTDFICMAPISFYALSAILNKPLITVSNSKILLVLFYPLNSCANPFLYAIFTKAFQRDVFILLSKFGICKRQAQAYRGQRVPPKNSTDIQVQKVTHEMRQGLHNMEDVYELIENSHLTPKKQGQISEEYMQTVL
Summary of the method: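 A cell-based cAMP HTRF format was run in TSHR-transfected HEK293 cells, 800 per well. Treatment: 30 min, room temperature. Detection: 1 h with labelled cAMP and anti-cAMP cryptate. Concentration-response over 15 points, three replicates.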

[15] = qHTS assay to identify small molecule antagonists of the estrogen related receptor (ERR) signaling pathway from Tox21 library (AID 1224848); conditions: ERR reporter cell line, luciferase antagonist mode, 18 h; series mostly up to 92.4 µM; also: nearly all actives have a fitted effect of over 50% in size; also: potency is read from the fitted curve at half-maximal effect
Summary of the method: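 ERR cell line, 2,000 cells/well. 6 h settle, then compound (DMSO) added; 18 h at 37 C; ONE-Glo luminescence after 30 min RT.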

[16] = target: Estrogen receptor (Homo sapiens) (UniProt P03372); assay: qHTS assay to identify small molecule antagonists of the estrogen receptor alpha (ER-alpha) signaling pathway using the BG1 cell line in the presence of 0.1 nM 17-beta-estradiol (AID 1259244); conditions: VM7Luc4E2 (BG1) ERE-luciferase, antagonist mode, 0.1 nM E2, 22 h; series mostly up to 92.4 µM; also: nearly all actives have a fitted effect of over 50% in size; also: potency is read from the fitted curve at half-maximal effect
Chain of Estrogen receptor (Homo sapiens) (P03372 whole entry, looked up): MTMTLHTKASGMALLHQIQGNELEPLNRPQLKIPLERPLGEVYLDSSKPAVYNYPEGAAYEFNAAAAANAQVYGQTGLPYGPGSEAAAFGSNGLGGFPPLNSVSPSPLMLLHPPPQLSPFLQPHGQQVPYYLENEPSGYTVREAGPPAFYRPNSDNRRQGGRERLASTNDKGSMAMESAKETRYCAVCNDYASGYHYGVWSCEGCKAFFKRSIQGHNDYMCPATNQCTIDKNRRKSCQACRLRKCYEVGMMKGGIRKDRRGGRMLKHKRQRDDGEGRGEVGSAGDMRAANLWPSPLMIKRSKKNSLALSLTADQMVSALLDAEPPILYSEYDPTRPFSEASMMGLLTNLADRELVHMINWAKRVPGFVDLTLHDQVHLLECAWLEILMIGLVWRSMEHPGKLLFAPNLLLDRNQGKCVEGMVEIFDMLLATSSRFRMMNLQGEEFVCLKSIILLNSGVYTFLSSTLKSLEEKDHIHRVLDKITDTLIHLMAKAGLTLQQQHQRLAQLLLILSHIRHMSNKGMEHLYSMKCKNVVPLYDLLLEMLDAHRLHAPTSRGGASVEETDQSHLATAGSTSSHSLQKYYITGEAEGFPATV
Summary of the method: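 Seeding of stripped-serum-adapted VM7Luc4E2 cells, 24 h attachment, compound transfer, then 0.1 nM final 17beta-estradiol; after 22 h incubation, ONE-Glo reagent and luminescence reading.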

[17] = qHTS assay to identify small molecule agonists of the progesterone receptor (PR) signaling pathway - cell viability counter screen (AID 1346799; calls by dose curve; also: nearly all actives have a fitted effect of over 45% in size; also: potency is read from the fitted curve at half-maximal effect); conditions: PR-UAS-bla HEK293T viability, CellTiter-Glo luminescence, 16 h; series mostly up to 92.4 µM
Summary of the method: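 In parallel with the beta-lactamase readout, cytotoxicity toward PR-UAS-bla HEK293T cells was measured by CellTiter-Glo luminescence following 16 hr compound incubation in 2% charcoal-stripped FBS medium.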

[18] = target: Thyrotropin-releasing hormone receptor (Homo sapiens) (UniProt P34981); assay: qHTS assay to identify small molecule antagonists of the thyrotropin-releasing hormone receptor (TRHR) signaling pathway (AID 1346877; active = well fitted inhibition curve with a large enough effect in the repeat runs, not every such curve was filed as active); conditions: TRHR-HEK293, TRH-induced calcium fluorescence, antagonist mode; series mostly up to 51.3 µM
Chain of Thyrotropin-releasing hormone receptor (Homo sapiens) (P34981 whole entry, looked up): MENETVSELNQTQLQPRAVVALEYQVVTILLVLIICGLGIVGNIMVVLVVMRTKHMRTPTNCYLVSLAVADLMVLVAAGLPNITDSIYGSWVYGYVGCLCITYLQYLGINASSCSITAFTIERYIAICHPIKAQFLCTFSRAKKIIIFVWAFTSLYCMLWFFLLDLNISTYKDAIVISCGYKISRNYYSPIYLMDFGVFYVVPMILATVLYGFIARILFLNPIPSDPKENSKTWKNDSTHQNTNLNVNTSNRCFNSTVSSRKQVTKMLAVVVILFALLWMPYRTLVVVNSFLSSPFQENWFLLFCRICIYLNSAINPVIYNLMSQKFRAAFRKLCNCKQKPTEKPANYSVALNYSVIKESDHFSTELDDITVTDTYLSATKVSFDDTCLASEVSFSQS
Summary of the method: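 Human TRHR in HEK293 cells; inhibition of the intracellular calcium rise triggered by 1 nM TRH was followed by fluorescence over 3 min. Compounds were run at 15 concentrations, three replicates each.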

[19] = qHTS assay to identify small molecule antagonists of the estrogen related receptor signaling pathway with the pleiotropic PPARgamma coactivator (PGC) from Tox21 10K library (AID 1224841; call rule not given here; also: actives are mostly falling curves and most rising ones were filed inactive; nearly all actives have a fitted effect of over 50% in size; also: potency is read from the fitted curve at half-maximal effect); conditions: PGC/ERR reporter cell line, ONE-Glo luciferase, 18 h; series mostly up to 92.4 µM
Summary of the method: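 In the PGC/ERR line, DMSO solutions of test chemicals are pin-delivered to 2,000 cells/well six hours after dispensing. Following eighteen hours' incubation, One-Glo reagent is added and luminescence recorded.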

[20] = target: Estrogen receptor beta (Homo sapiens) (UniProt Q92731); assay: qHTS assay to identify small molecule agonists of the estrogen receptor beta (ER-beta) signaling pathway (AID 1259377; active = well fitted activation curve with a large enough effect in the signal ratio in the repeat runs, not every such curve was filed as active; the % refers to the signal ratio); conditions: ER-beta-UAS-bla HEK293T, beta-lactamase FRET ratio, 16 h; series mostly up to 92.4 µM
Chain of Estrogen receptor beta (Homo sapiens) (Q92731 whole entry, looked up): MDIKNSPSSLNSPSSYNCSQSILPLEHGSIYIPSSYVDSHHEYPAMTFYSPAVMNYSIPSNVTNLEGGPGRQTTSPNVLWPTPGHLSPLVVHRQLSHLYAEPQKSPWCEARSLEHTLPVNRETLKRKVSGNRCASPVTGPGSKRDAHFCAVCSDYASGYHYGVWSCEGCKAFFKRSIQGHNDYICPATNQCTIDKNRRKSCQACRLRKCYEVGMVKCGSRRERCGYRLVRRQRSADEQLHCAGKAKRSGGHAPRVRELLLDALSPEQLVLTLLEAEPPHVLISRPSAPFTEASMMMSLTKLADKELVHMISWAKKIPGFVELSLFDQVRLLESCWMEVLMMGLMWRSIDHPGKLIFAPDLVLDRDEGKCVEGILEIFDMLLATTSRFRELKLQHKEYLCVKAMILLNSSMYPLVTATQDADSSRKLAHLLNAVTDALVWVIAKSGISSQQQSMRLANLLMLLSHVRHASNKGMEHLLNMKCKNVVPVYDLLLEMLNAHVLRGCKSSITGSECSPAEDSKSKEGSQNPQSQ
Summary of the method: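 qHTS in ER-beta-UAS-bla HEK293T cells: 6 hr settling, then 16 hr compound at 37C, then LiveBLAzer substrate 2 h at RT before fluorescence reading.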
% is scaled to controls: 0 for no effect and ±100 for the full control effect.

CN1CSC(=S)N(C)C1
active: Potency [13] 5.42 µM and 5.43 µM | Potency [15] 4.83 µM and 13.6 µM | Potency [16] 13.6 µM and 17.2 µM | Potency [17] 24.3 µM
inactive: outcome [1] | Potency [2] | Potency [3] | outcome [4] | Potency [5] | Potency [6] | Potency [7] | outcome [8] | outcome [9] | Potency [10] | Potency [11] | Potency [12] | Potency [14] | outcome [18]

Cc1ccc2nc3sc(=O)sc3nc2c1
inactive: activation [14] -7.09% [at 19 µM] | activity change, negative = inhibition [16] -0.302% [at 19 µM] | activity change, negative = cytotoxicity [17] -2.84% [at 19 µM] | activity, negative = inhibition [18] 3.17% [at 10.5 µM]

COc1cc(OC)c(OC)cc1C=O
active: Potency [13] 34.3 µM | Potency [19] 21.9 µM | Potency [15] 18.7 µM | Potency [16] 59.3 µM
inactive: outcome [1] | Potency [2] | Potency [3] | outcome [4] | Potency [5] | Potency [6] | Potency [7] | outcome [8] | outcome [9] | Potency [10] | Potency [11] | Potency [12] | Potency [14] | outcome [18]

CCN(CC)C(=O)Cl
inactive: Potency [19] | Potency [14] | Potency [15] | Potency [16] | outcome [20] | Potency [17] | outcome [18]

O=[N+]([O-])c1c(Cl)c(Cl)cc(Cl)c1Cl
inactive: outcome [1] | Potency [2] | Potency [3] | outcome [4] | Potency [5] | Potency [6] | Potency [7] | outcome [8] | outcome [9] | Potency [10] | Potency [11] | Potency [12] | Potency [15] | Potency [16]

O=C(c1ccccc1)C(Cl)Cl
active: Potency [19] 68.6 µM
inactive: Potency [16] | outcome [20] | Potency [17] | outcome [18]

C[C@]12CC[C@@H](O)C[C@@H]1CC[C@@H]1[C@@H]2CC[C@]2(C)C(=O)CC[C@@H]12
active: Potency [17] 68.6 µM

Oc1c(I)cc(I)cc1I
active: Potency [19] 61.1 µM
inactive: Potency [14] | Potency [17]

Cc1cc(C(C)(C)c2ccc(O)c(C)c2)ccc1O
active: Potency [19] 9.23 µM | Potency [14] 46.2 µM | Potency [15] 26 µM
inactive: outcome [1] | Potency [2] | Potency [3] | outcome [4] | Potency [5] | Potency [6] | Potency [7] | outcome [8] | outcome [9] | Potency [10] | Potency [11] | Potency [12] | Potency [13]

CNC(=O)Oc1cc(C)c(SC)c(C)c1
inactive: Potency [14] | Potency [17] | outcome [18]

CCOC(=O)C(O)(c1ccc(Cl)cc1)c1ccc(Cl)cc1
active: Potency [13] 2.19 µM and 24.3 µM | Potency [16] 61.1 µM
inactive: outcome [1] | Potency [2] | Potency [3] | outcome [4] | Potency [5] | Potency [6] | Potency [7] | outcome [8] | outcome [9] | Potency [10] | Potency [11] | Potency [12] | outcome [20] | outcome [18]

Nc1ccc([N+](=O)[O-])cc1
active: Potency [13] 13.3 µM | Potency [15] 7.7 µM | Potency [17] 7.7 µM
inactive: outcome [1] | Potency [2] | Potency [3] | outcome [4] | Potency [5] | Potency [6] | Potency [7] | outcome [8] | outcome [9] | Potency [10] | Potency [11] | Potency [12] | Potency [19]

O=S(=O)(C(Cl)(Cl)Cl)C(Cl)(Cl)Cl
active: Potency [15] 54.5 µM | Potency [16] 27.3 µM
inactive: Potency [17]

ClC(Cl)=C(c1ccc(Cl)cc1)c1ccccc1Cl
inactive: Potency [14] | Potency [16] | outcome [20] | Potency [17] | outcome [18]

N#Cc1cc([N+](=O)[O-])ccc1N
inactive: Potency [14] | Potency [15] | Potency [16] | outcome [20] | Potency [17] | outcome [18]

CO/C=C(/C(=O)OC)c1ccccc1Oc1cc(Oc2ccccc2C#N)ncn1
active: Potency [13] 0.103 µM | Potency [19] 16.4 µM | Potency [15] 2.06 µM | Potency [16] 5.18 µM
inactive: outcome [1] | Potency [2] | Potency [3] | outcome [4] | Potency [6] | Potency [7] | outcome [8] | outcome [9] | Potency [10] | Potency [11] | Potency [12] | outcome [18]

O=C(Nc1ccccc1-c1ccc(Cl)cc1)c1cccnc1Cl
inactive: outcome [1] | Potency [2] | Potency [3] | outcome [4] | Potency [5] | Potency [6] | Potency [7] | outcome [8] | outcome [9] | Potency [10] | Potency [11] | Potency [12] | outcome [20] | outcome [18]
active: Potency [13] 67.4 µM | Potency [19] 64.8 µM | Potency [15] 32.5 µM
